Only some compounds are listed: those with a hit (about 1.2% of all), similar ones and a draw of the others.
PrP UTR inh: inhibition of PrP 5' UTR reporter expression. cell-based PrP 5' UTR mRNA reporter, plate reader. inhibition, % (concentration not given with the values). 340,000 compounds, 0.35% hits; in the data active = inhibition above about 52%; note: 0 = median of the neutral control wells
SSB-PriA inh: K. pneumoniae PriA-SSBct interaction inhibition | AID 1272365 | AlphaScreen SSBct-PriA binding, biotinylated peptide | inhibition, % at 33 µM | 430,000 compounds, 0.6% hits; in the data active = inhibition mostly above about 37%, no sharp cut-off; inactive = mostly below about 20%;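 note: plate controls were negative control peptide for no effect and reference peptide for full effect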
BJeLR lethal: kills HRASV12-expressing BJeLR cells | BJeLR (HRASV12) viability, CellTiter-Glo ATP luminescence, 48 h | inhibition, % (no concentration beside the values) | 300,000 compounds, 0.17% hits | AID 1554; in the data active = inhibition above about 50%
SARS 3CLpro inh: SARS-CoV 3CLpro protease inhibition; inhibition, % at 6 µM; recombinant SARS-CoV 3CLpro, quenched FRET peptide cleavage; P0C6X7; 290,000 compounds, 0.14% hits; AID 1706; in the data active = inhibition above about 12%
PrPC surface inh: cell surface PrPC inhibition, primary TR-FRET screen; AID 720596; P04156; 370,000 compounds, 0.43% hits; inhibition, % at 13.8 µM; TR-FRET read-out; in the data active = inhibition above about 24%; note: 0% = median of the test wells and 100% = reference compound wells
* hit, by the source's call; x = no result shown; ! = not active in a repeat.

SMILES | PrP UTR inh | SSB-PriA inh | BJeLR lethal | SARS 3CLpro inh | PrPC surface inh
O=C(CCc1csc2nc(-c3ccccc3)cn12)N1CCN(c2ccccn2)CC1 | x | -8.0 | x | x | x
Cc1cc(C)cc(N(CC(=O)N2CCc3ccccc32)S(=O)(=O)c2c(C)noc2C)c1 | -5.0 | 3.5 | 0.5 | 1.9 | 0.9
C=C1C(=O)[C@@]23[C@H](O)C[C@@H]4C(C)(C)CC[C@H](O)[C@@]4(C)[C@@H]2CC[C@@H]1[C@H]3O | 0.7 | -2.5 | 14.4 | 3.2 | 70.9*
Cc1nn(C2CCS(=O)(=O)C2)c(C)c1N1CCN(C(=O)c2cc(-c3cccs3)[nH]n2)CC1 (stereo not given) | x | 2.0 | x | x | x
O=C(c1cccs1)N(CCCn1ccnc1)c1nc2c(Cl)cccc2s1 | x | 77.0* | x | x | x
CC(=O)c1cccc(NC(=O)CSc2ccc(-c3ccccn3)nn2)c1 | -4.1 | 47.9*! | -12.3 | -0.7 | -2.3
CN(C)C(=O)C1CCNCC1 | x | 39.0* | x | x | x
O=c1c2ccccc2nc(N2CCN(c3ccccc3)CC2)n1Cc1ccccc1 | -2.1 | -7.7 | 0.3 | 0.3 | -3.2
Cc1cccc(N(C(=O)CNC(=O)c2ccco2)C(C(=O)NC2CCCCC2)c2cccnc2)c1 (stereo not given) | -16.8 | -13.2 | -7.1 | 2.2 | -7.2
COc1ccc(Cc2c(-c3ccco3)nc3c(C)cc(Br)cn23)c(C)c1 | x | x | x | x | -4.1
CC(C)(C)C(=O)c1sc(Nc2ccccc2)nc1N | -178.9 | 40.3* | -10.0 | 5.1 | 0.2
Cc1nc(N2CCOCC2)nc(C)c1NC(=O)c1ccccc1Cl | x | -4.0 | x | x | x
CCOC(=O)C(Nc1ccc2ccccc2c1)C(=O)OCC | -27.0 | 57.6* | 2.8 | 3.3 | 8.7
Cc1ccccc1NC(=O)CNC(=O)c1ccc(C(F)(F)F)cc1 | -6.6 | -20.9 | -1.3 | -2.3 | 2.1
CSc1nccc(-c2nn(-c3ccc(C)cc3)ccc2=O)n1 | -5.3 | 77.3* | 12.2 | 0.9 | -10.0
O=S(=O)(NN=Cc1ccc(F)cc1)c1ccccc1 | x | -12.1 | x | x | x
CC(=O)N1CCN(c2ccc(NC(=O)c3ccc([N+](=O)[O-])o3)cc2Cl)CC1 | -24.8 | -1.5 | -3.9 | 1.8 | 9.6
COC(=O)C1=C(C)N(Cc2ccccc2C(F)(F)F)C(=NCc2cccc(C(F)(F)F)c2)NC1CCc1ccccc1 (stereo not given) | x | x | x | x | 0.3
Cn1nc(CN(Cc2ccco2)C(=O)N2CCN(S(C)(=O)=O)C2=O)c2c1CCC2 | x | 84.0* | x | x | x
CN(C)CCCN(C(=O)c1cc(-c2cccs2)nc2ccccc12)c1nc2c(F)cccc2s1 | -10.3 | 52.0*! | -3.8 | 1.4 | -10.6
CC(=O)N(Cc1ccccc1)c1ncc2c(n1)c(=O)c(C#N)c1ccccn12 | -0.5 | 48.4* | 1.1 | 2.7 | -54.3
Fc1ccc(Br)cc1C=NN1CCN(c2ccccc2)CC1 | x | 10.1 | x | x | x
O=C(CSc1nnc(NC(=O)c2c(F)cccc2F)s1)Nc1ccccc1F | -19.7 | 0.0 | -4.6 | -1.5 | -0.6
CN1CCN(c2ccccc2NC(=O)c2cccc([N+](=O)[O-])c2)CC1 | -2.9 | -14.7 | 7.6 | -1.0 | -24.6
CN1C(=O)C(C)(C)c2cc(S(=O)(=O)N3CCC(C(=O)Nc4ccc(Cl)cc4)CC3)ccc21 | 2.5 | -5.3 | 9.8 | -4.0 | -1.8
SMILES | PrP UTR inh | SSB-PriA inh | BJeLR lethal | SARS 3CLpro inh | PrPC surface inh
CCS(=O)(=O)N1CC(c2nc(Cc3ccccc3OC)no2)C1 | x | -2.0 | x | x | x
O=C(Cc1ccccc1)NCc1nnc(SCC(=O)N2CCCc3ccccc32)n1-c1ccc(Br)cc1 | x | -19.0 | x | x | x
O=C(Nc1nc(-c2ccccn2)cs1)c1ccc(N2CCOCC2)nc1 | x | 94.8* | x | x | x
O=C(CSc1nc2ccccc2[nH]1)c1c[nH]c2ccccc12 | -22.5 | 64.7* | 0.4 | 1.3 | 6.6
C/C(=N\Nc1ncc(Cl)cc1Cl)c1ccccn1 | 77.8* | x | 66.5* | -0.3 | x
CCS(=O)(=O)c1ccc(CC(=O)Nc2nnc(-c3ccco3)o2)cc1 | x | 54.0* | x | x | x
Cc1ccc(-c2cc(-c3ccc(C)cc3)[n+](-c3ccc(C(=O)[O-])cc3)c(-c3ccc(C)cc3)c2)cc1 | -1.1 | x | 78.4* | x | -21.3
Cc1cc(Nc2ccc(NC(=O)Cc3c[nH]c4ccccc34)cc2)nc(N2CCCC2)n1 | x | 45.0* | x | x | x
O=C(Nc1ccc(Br)cc1)N1CCOCC1 | x | 2.0 | x | x | x
Cc1ccc(-c2csc3ncnc(SCC(=O)O)c23)cc1 | -18.8 | -1.6 | -7.8 | 2.9 | 9.8
O=C(Nc1nc(-c2ccc(Br)cc2)cs1)c1cc(Cl)cc(Cl)c1 | x | -1.0 | x | x | x
O=C(Nc1nnc(C2CCCO2)s1)c1ccccn1 (stereo not given) | x | 110.0* | x | x | x
COCCc1noc(C2CCN(C(=O)c3ccc4c(c3)OCO4)CC2)n1 | x | -33.0 | x | x | x
O=C(COc1ccccc1Cl)Nc1nnc(S(=O)(=O)N2CCCC2)s1 | -12.9 | 85.0* | -7.1 | 1.6 | 12.5
Clc1ccc2nc(CN3CCCc4ccccc43)cn2c1 | -27.5 | 42.6* | -2.0 | 1.2 | -2.4

Screening results deposited in PubChem BioAssay by several laboratories.
